# Reference: the supplement of paper PMC6555819
# How the values were obtained:
# Test in all cases: PBM binding z-score (relative to random genomic background probes); higher = stronger binding; sequences stand for … in GC…GCGATTGACAGCGTAGAATGAAGG
# [1] = test system: FXR:RXRa (NR concentration 270 nM, RXRa partner concentration 90 nM)
# Procedure, shortened: (§1)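 Scanned fluorescence from custom Agilent 4×180K protein-binding microarrays was regression-normalized. Binding z-scores use random background probes as reference. Ligand-free nuclear receptor dimers were incubated on the arrays for 1 h and detected with antibodies against each partner (one per run).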
# [2] = test system: LXRa:RXRa (NR concentration 270 nM, RXRa partner concentration 90 nM)
# Procedure, shortened: as §1
# [3] = test system: LXRa homodimer (NR concentration 270 nM)
# Procedure, shortened: as §1
# [4] = test system: LXRb:RXRa (NR concentration 270 nM, RXRa partner concentration 90 nM)
# Procedure, shortened: as §1
# [5] = test system: LXRb homodimer (NR concentration 270 nM)
# Procedure, shortened: as §1
# [6] = test system: PPARa:RXRa (NR concentration 270 nM, RXRa partner concentration 90 nM)
# Procedure, shortened: as §1
# [7] = test system: PPARg:RXRa (NR concentration 180 nM, RXRa partner concentration 90 nM)
# Procedure, shortened: as §1
# [8] = test system: PPARg:RXRa 270nM:90nM, anti-RXR (NR concentration 270 nM, RXRa partner concentration 90 nM)
# Procedure, shortened: as §1
# [9] = test system: PPARg:RXRa 30nM:10nM, anti-RXR (NR concentration 30 nM, RXRa partner concentration 10 nM)
# Procedure, shortened: as §1
# [10] = test system: PPARg:RXRa 90nM:30nM, anti-RXR (NR concentration 90 nM, RXRa partner concentration 30 nM)
# Procedure, shortened: as §1
Sequence,PBM binding z-score [1],PBM binding z-score [2],PBM binding z-score [3],PBM binding z-score [4],PBM binding z-score [5],PBM binding z-score [6],PBM binding z-score [7],PBM binding z-score [8],PBM binding z-score [9],PBM binding z-score [10]
CCTAGTTGGTGAAGGTCACACACGCTATAGGTAC,2.89,3.37,1.45,3.42,0.755,3.66,2.32,3.03,1.1,1.97
TCGCGTAGGTTAGTCGGGGCATTCAGCCAACATA,0.0922,-0.043,-0.337,0.83,-0.797,0.69,-0.444,0.614,0.929,0.992
GGGACTGGGGCATCAGCAGGTTACCATAACTTAA,0.464,0.607,0.713,1.81,2.25,2.25,3.27,2.6,0.527,1.93
TAGCCTAGGTCAATGGGCCAGTATAGTACGCATC,3.09,2.16,-0.016,1.51,-0.146,3.27,2.95,2.83,0.834,1.67
CGTCCAAGGTCAAAGGAGGTCAGTGAAGACAGAT,7.79,7.44,4.18,5.88,1.51,6.08,5.84,5.46,2.75,4.81
CGTCCAAGGTCATAGGAGGTCAGTGACGACAGAT,7.82,7.6,4.84,6.12,0.978,6.02,5.6,5.9,2.05,4.62
GCTATTAGTTGAAAGGCCAACCGAATGATTCTCG,0.0459,0.417,0.216,0.305,-0.435,1.3,1.43,3.21,1.27,2.6
ATATGTAGGGTACATCCGGGTCATTCAGGCTATG,1.96,2.96,1.43,2.4,1.27,3.89,4.04,3.53,1.46,2.33
ACAGCCAGGTGATGAAGGTAACTCAGGCTATCAT,-0.381,-0.496,-0.468,-0.553,-0.982,0.0268,0.565,-0.0458,-0.229,-0.315
TCTTGTAGATCAAAGATTAAGAAAGCCGAAGCCT,0.277,0.499,-0.302,0.245,-0.0264,1.12,1.55,3.63,3.56,3.75
ACAGACAGGTGATGCAGGTAACTCAGGCTATCAT,-0.0955,-0.176,-0.459,-0.222,-0.442,0.00895,0.577,-0.188,-0.309,-0.256
GATACAGTGTCAGCTAGAGGCCAGAGTATGGAAA,-0.507,-0.554,-0.437,-0.763,-0.98,-0.257,0.158,-0.349,-0.273,-0.224
CCTACTGGGCCAAGGTCGTTGATCAGTCAAAGCA,0.16,0.0412,-0.352,0.25,-0.992,1.56,1.7,2.33,0.177,1.6
TCTGGTAGATCAAGCAGGTTAAGAAAGCCTGAGT,-0.292,-0.109,-0.642,0.00998,-1.25,0.171,-0.556,0.81,2.17,1.5
TCTAGTTGGTCAACGGTCACACACTCGAAATGCG,0.705,0.745,0.892,1.04,0.0272,2.38,3.99,5.35,4.78,5.32
CCTGCTAGGCCAATGGTCAGCTAAAGCAGCTCGC,-0.614,-0.503,-0.698,-0.914,-0.839,-0.216,0.706,2.33,0.142,1.6
ATCGAAAGGTCGGGGTGAGTATAGAGAAAGGGAA,3.39,3.1,0.378,3.56,1.97,4.39,2.87,2.83,1.07,2.04
TCATATAGGTAATACAGGTGAAAATCGGCATCTA,1.35,1.37,0.422,1.27,0.421,2,1.78,2.58,4.1,3.43
GATACAGGGTCAGCTAGAGGCCAGAGCATGGAAA,4.96,2.87,-0.62,2.42,-0.712,4.58,3.81,3.58,1.01,2.09
CAGCCTAGGTCAGGGCCAGTACAGGAGGAACGTT,1.53,0.993,-0.276,0.431,-1.11,2.09,0.833,0.908,-0.375,0.307
ACTTACGGGTCAACGAGGTTAGAGCACGCGTATA,6.72,4.76,0.422,3.9,0.261,5.57,5.52,5.72,2.15,4.13
TCTCGGAGGACACGAGAGGTCAGAGCTCGACATC,2.17,3.37,2.61,2.53,-0.47,2.99,0.952,1.88,1.53,1.48
TAGCCTAGGTCATTCACGGGCCAGTATAGAAAGC,4.64,3.74,0.702,2.48,0.779,3.36,2.05,2.19,0.448,1.74
ATCTCTCGGTAACAAGTTCAGTGAAAGAGAGGAC,0.379,0.429,0.428,0.549,0.942,0.533,0.157,0.369,0.251,0.484
GCTGCTAGGTCAGGTTGGTCAGCTATCGGGTACG,1.38,0.811,-0.13,0.574,-0.138,1.42,0.304,1.19,-0.614,0.562
